According to PubChem BioAssay AID1159580 (chemical genetic matrix, 2015):
The whole screen tested about 5,500 compounds, of which about 2,000 (36%) were called active. Roughly 18% stayed inconclusive and do not appear here. Cut-off read from the data, not from the text of the source: active = normalized growth mostly below about 0.91 (no sharp cut-off); inconclusive = no clear call, values can overlap the other calls; inactive = mostly above about 0.92. The list shows a part of the results.

Test: chemical genetic growth profiling, strain panel (AID 1159580);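 note: tested at 20 µM; growth read once vehicle control cultures reached saturation at 30 °C; 1 = growth at the plate median or of vehicle wells; lower values mean less growth of the strain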
Settings: S. cerevisiae deletion strains, growth OD
[1] = locus YBR229C, strain ROT2, stronger effect = lower value
[2] = locus YCL061C, strain MRC1, stronger effect = lower value
[3] = locus YDL101C, strain DUN1, stronger effect = lower value
[4] = locus YEL061C, strain CIN8, stronger effect = lower value
[5] = locus YHR030C, strain SLT2, stronger effect = lower value
[6] = locus YJL187C, strain SWE1, stronger effect = lower value
[7] = locus YJR043C, strain POL32, stronger effect = lower value
[8] = locus YLR039C, strain RIC1, stronger effect = lower value
[9] = locus YLR262C, strain YPT6, stronger effect = lower value
[10] = locus YMR307W, strain GAS1, stronger effect = lower value
[11] = locus YNL153C, strain GIM3, stronger effect = lower value
[12] = locus YPL241C, strain CIN2, stronger effect = lower value

Measured: normalized growth

CCOC(=O)CNc1ccc(Cl)c(Cl)c1
inactive: locus YAL013W, strain DEP1, stronger effect = lower value 0.949 | [1] 0.969 | [2] 0.977 | [3] 0.974 | locus YDR150W, strain NUM1, stronger effect = lower value 0.967 | [4] 0.986 | locus YGR078C, strain PAC10, stronger effect = lower value 0.958 | locus YGR229C, strain SMI1, stronger effect = lower value 0.998 | [5] 0.746 | locus YHR087W, strain rtc3, stronger effect = lower value 0.978 | [6] 0.973 | [7] 0.974 | locus YJR075W, strain HOC1, stronger effect = lower value 0.927 | [8] 0.971 | locus YLR058C, strain SHM2 (second series), stronger effect = lower value 0.97 | locus YLR085C, strain ARP6, stronger effect = lower value 0.876 | [9] 0.975 | locus YML094W, strain GIM5, stronger effect = lower value 0.973 | locus YMR219W, strain ESC1, stronger effect = lower value 0.974 | locus YMR263W, strain SAP30, stronger effect = lower value 0.946 | [10] 0.986 | [11] 0.962 | locus YNL298W, strain CLA4 (second series), stronger effect = lower value 0.931 | locus YNL322C, strain KRE1, stronger effect = lower value 0.971 | locus YNR030W, strain Alg12, stronger effect = lower value 0.995 | locus YPL055C, strain LGE1, stronger effect = lower value 0.87 | [12] 1 | locus YPR135W, strain CTF4, stronger effect = lower value 0.906

CC(=O)O[C@@H]1CC2C(C)(C)[C@@H](O)CC[C@]2(C)C2CC[C@@]3(C)[C@H](c4ccoc4)OC(=O)[C@H]4O[C@]43[C@@]21C (stereo not given in full)
active: locus YBR021W, strain FUR4, stronger effect = lower value 0.823
inactive: locus YAL021C, strain ccr4, stronger effect = lower value 1.02 | locus YAL026C, strain drs2, stronger effect = lower value 0.989 | locus YAL030W, strain snc1, stronger effect = lower value 0.996 | locus YBL061C, strain skt5, stronger effect = lower value 0.984 | locus YBR009C, strain hhf1, stronger effect = lower value 1 | locus YBR023C, strain chs3, stronger effect = lower value 0.991 | locus YBR171W, strain sec66, stronger effect = lower value 0.993 | [1] 1.01 | locus YBR231C, strain swc5, stronger effect = lower value 0.995 | locus YBR279W, strain paf1, stronger effect = lower value 0.998 | locus YCL011C, strain gbp2, stronger effect = lower value 0.985 | locus YCL016C, strain dcc1, stronger effect = lower value 0.995 | locus YCL029C, strain bik1, stronger effect = lower value 0.997 | [2] 0.994 | locus YCL069W, strain vba3, stronger effect = lower value 0.988 | locus YCR088W, strain abp1, stronger effect = lower value 0.988 | locus YDL005C, strain med2, stronger effect = lower value 0.988 | locus YDL035C, strain GPR1, stronger effect = lower value 0.967 | locus YDL040C, strain nat1, stronger effect = lower value 0.986 | locus YDL074C, strain BRE1, stronger effect = lower value 0.947 | [3] 1.02 | locus YDL134C, strain PPH21, stronger effect = lower value 1 | locus YDL185W, strain tfp1, stronger effect = lower value 1 | locus YDL192W, strain arf1, stronger effect = lower value 0.964 | locus YDR001C, strain nth1, stronger effect = lower value 0.996 | locus YDR069C, strain doa4, stronger effect = lower value 1.01 | locus YDR101C, strain arx1, stronger effect = lower value 0.973 | locus YDR137W, strain rgp1, stronger effect = lower value 0.986 | locus YDR159W, strain sac3, stronger effect = lower value 0.964 | locus YDR162C, strain NBP2, stronger effect = lower value 0.987 | locus YDR195W, strain ref2 0.981 | locus YDR297W, strain sur2, stronger effect = lower value 1.01 | locus YDR318W, strain mcm21, stronger effect = lower value 0.99 | locus YDR334W, strain swr1, stronger effect = lower value 1.01 | locus YDR335W, strain msn5, stronger effect = lower value 0.995 | locus YDR388W, stronger effect = lower value 1.02 | locus YDR392W, strain spt3, stronger effect = lower value 0.968 | locus YDR502C, strain sam2, stronger effect = lower value 1 | locus YEL003W, strain gim4, stronger effect = lower value 0.987 | locus YEL037C, strain rad23, stronger effect = lower value 0.995 | locus YEL061C, strain CIN8 (second series), stronger effect = lower value 0.992 | [4] 1 | locus YER015W, strain faa2, stronger effect = lower value 0.996 | locus YER016W, strain bim1, stronger effect = lower value 0.989 | locus YER110C, stronger effect = lower value 1.02 | locus YER111C, strain swi4, stronger effect = lower value 0.98 | locus YER155C, strain BEM2 (second series), stronger effect = lower value 1.01 | locus YER155C, strain BEM2, stronger effect = lower value 1.02 | locus YER167W, strain BCK2, stronger effect = lower value 0.996 | locus YFR010W, strain ubp6, stronger effect = lower value 0.993 | locus YGL078C, strain dbp3, stronger effect = lower value 1.02 | locus YGL086W, strain mad1, stronger effect = lower value 0.998 | locus YGL167C, strain pmr1, stronger effect = lower value 0.998 | locus YGL173C, strain kem1, stronger effect = lower value 0.998 | locus YGL227W, strain vid30, stronger effect = lower value 0.989 | locus YGL240W, strain doc1, stronger effect = lower value 0.966 | locus YGL248W, strain PDE1, stronger effect = lower value 1.01 | locus YGL253W, strain hxk2, stronger effect = lower value 0.95 | locus YGR135W, strain pre9, stronger effect = lower value 1.04 | locus YGR252W, strain gcn5, stronger effect = lower value 0.975 | locus YHR013C, strain ard1, stronger effect = lower value 0.988 | locus YHR027C, strain rpn1, stronger effect = lower value 0.983 | [5] 1.01 | locus YHR079C, strain IRE1 (second series), stronger effect = lower value 1.01 | locus YHR079C, strain IRE1, stronger effect = lower value 1.02 | locus YHR094C, strain hxt1, stronger effect = lower value 1.01 | locus YHR129C, strain ARP1, stronger effect = lower value 1.01 | locus YHR142W, strain chs7, stronger effect = lower value 0.992 | locus YHR200W, strain rpn10, stronger effect = lower value 1.01 | locus YIL066C, strain RNR3, stronger effect = lower value 0.967 | locus YIL073C, strain SPO22, stronger effect = lower value 1.03 | locus YIL125W, strain kgd1, stronger effect = lower value 1.01 | locus YIR030C, strain dcg1, stronger effect = lower value 1 | locus YJL092W, strain hpr5, stronger effect = lower value 0.995 | locus YJL095W, strain BCK1 (second series), stronger effect = lower value 1.01 | locus YJL095W, strain BCK1, stronger effect = lower value 1.01 | locus YJL115W, strain asf1, stronger effect = lower value 0.997 | locus YJL129C, strain trk1, stronger effect = lower value 0.976 | locus YJL134W, strain LCB3, stronger effect = lower value 1.01 | locus YJL154C, strain vps35, stronger effect = lower value 0.994 | locus YJL164C, strain tpk1, stronger effect = lower value 1 | locus YJL166W, strain qcr8, stronger effect = lower value 0.988 | locus YJL168C, strain set2, stronger effect = lower value 1.01 | locus YJL187C, strain SWE1 (second series), stronger effect = lower value 1.02 | [6] 0.991 | [7] 0.979 | locus YJR066W, strain TOR1, stronger effect = lower value 0.966 | locus YKL009W, strain mrt4, stronger effect = lower value 0.964 | locus YKL068W, stronger effect = lower value 1.01 | locus YKL085W, strain MDH1 (second series), stronger effect = lower value 1 | locus YKL085W, strain MDH1, stronger effect = lower value 1 | locus YKL160W, strain elf1, stronger effect = lower value 0.997 | locus YKR001C, strain vps1, stronger effect = lower value 1 | locus YKR026C, strain gcn3, stronger effect = lower value 1 | locus YKR091W, strain srl3, stronger effect = lower value 1 | locus YLL001W, strain dnm1, stronger effect = lower value 0.996 | locus YLL026W, stronger effect = lower value 0.997 | locus YLL041C, strain sdh2, stronger effect = lower value 0.997 | locus YLR027C, strain aat2, stronger effect = lower value 0.999 | [8] 0.981 | locus YLR058C, strain SHM2, stronger effect = lower value 1 | locus YLR102C, strain apc9, stronger effect = lower value 1.01 | locus YLR113W, strain HOG1, stronger effect = lower value 0.968 | locus YLR221C, strain rsa3, stronger effect = lower value 0.987 | locus YLR258W, strain gsy2, stronger effect = lower value 1.01 | locus YLR262C, strain YPT6 (second series), stronger effect = lower value 0.967 | [9] 0.974 | locus YLR268W, strain sec22, stronger effect = lower value 0.967 | locus YLR320W, strain mms22, stronger effect = lower value 0.989 | locus YLR330W, strain CHS5, stronger effect = lower value 0.999 | locus YLR342W, strain FKS1, stronger effect = lower value 0.992 | locus YLR357W, strain rsc2, stronger effect = lower value 1.03 | locus YLR370C, strain arc18, stronger effect = lower value 1.01 | locus YLR371W, strain rom2, stronger effect = lower value 1.03 | locus YLR384C, strain iki3, stronger effect = lower value 0.992 | locus YLR418C, strain cdc73, stronger effect = lower value 0.968 | locus YML016C, strain PPZ1, stronger effect = lower value 1.01 | locus YML032C, strain rad52, stronger effect = lower value 0.997 | locus YML120C, strain ndi1, stronger effect = lower value 1 | locus YML124C, strain tub3, stronger effect = lower value 1 | locus YMR058W, strain fet3, stronger effect = lower value 1.01 | locus YMR078C, strain ctf18, stronger effect = lower value 1.01 | locus YMR125W, strain sto1, stronger effect = lower value 1.02 | locus YMR129W, stronger effect = lower value 0.993 | locus YMR205C, strain PFK2, stronger effect = lower value 0.993 | locus YMR223W, strain ubp8, stronger effect = lower value 1.01 | locus YMR231W, strain pep5, stronger effect = lower value 0.959 | [10] 0.953 | locus YNL067W, strain RPL9B, stronger effect = lower value 1.05 | locus YNL071W, strain lat1, stronger effect = lower value 0.993 | [11] 1.04 | locus YNL183C, strain NPR1, stronger effect = lower value 0.976 | locus YNL209W, strain ssb2, stronger effect = lower value 0.992 | locus YNL233W, strain BNI4, stronger effect = lower value 1.01 | locus YNL248C, strain rpa49, stronger effect = lower value 0.995 | locus YNL250W, strain rad50, stronger effect = lower value 1.04 | locus YNL271C, strain bni1, stronger effect = lower value 0.999 | locus YNL298W, strain CLA4, stronger effect = lower value 0.991 | locus YNL307C, strain MCK1, stronger effect = lower value 1.01 | locus YNL322C, strain KRE1 (second series), stronger effect = lower value 0.989 | locus YNR049C, strain mso1, stronger effect = lower value 0.994 | locus YNR052C, strain pop2, stronger effect = lower value 1.02 | locus YOL006C, strain TOP1, stronger effect = lower value 0.891 | locus YOL012C, strain htz1 1.11 | locus YOL147C, strain pex11, stronger effect = lower value 0.996 | locus YOR001W, strain rrp6, stronger effect = lower value 0.981 | locus YOR061W, strain CKA2, stronger effect = lower value 0.985 | locus YOR069W, strain VPS5, stronger effect = lower value 1.01 | locus YOR070C, strain gyp1, stronger effect = lower value 0.988 | locus YOR080W, strain dia2, stronger effect = lower value 0.99 | locus YOR083W, strain WHI5, stronger effect = lower value 1 | locus YOR106W, strain vam3, stronger effect = lower value 0.984 | locus YOR136W, strain idh2, stronger effect = lower value 1 | locus YOR144C, strain elg1, stronger effect = lower value 1 | locus YOR184W, strain ser1, stronger effect = lower value 0.949 | locus YOR231W, strain MKK1, stronger effect = lower value 0.998 | locus YOR265W, strain rbl2, stronger effect = lower value 1 | locus YOR270C, strain vph1, stronger effect = lower value 0.912 | locus YOR290C, strain snf2, stronger effect = lower value 0.978 | locus YOR316C, strain cot1, stronger effect = lower value 1.01 | locus YPL051W, strain arl3, stronger effect = lower value 1.01 | locus YPL078C, strain atp4, stronger effect = lower value 0.991 | locus YPL106C, strain sse1, stronger effect = lower value 1.01 | locus YPL240C, strain hsp82, stronger effect = lower value 0.989 | [12] 1 | locus YPL256C, strain CLN2, stronger effect = lower value 1.06 | locus YPR119W, strain clb2, stronger effect = lower value 1.02 | locus YPR141C, strain kar3, stronger effect = lower value 1.01 | locus YPR163C, strain tif3, stronger effect = lower value 1 | locus YPR167C, strain met16, stronger effect = lower value 1 | strain wtn01, stronger effect = lower value 0.976
